Source: PubChem
The list is not random: actives were taken first. Their share in the collection is about 6.7%.
SW480 rereplic = DNA re-replication induction in SW480 cells | AID 624297 | hit rate 1.8% among 340,000 | SW480 DNA re-replication, Hoechst DNA content imaging, 48 h | Potency, µM (titrated, usually from 46.1 µM), inactives show at the highest dose re-replication activation, actives largely listed as activators; further: % of control where 0% means no effect; nearly all actives have a fitted effect of over 55% in size
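Image-based read-out: total Hoechst fluorescence of nuclei (405 nm excitation, 500-530 nm emission), with hits raising the fraction of high-intensity nuclei. SW480 colon cells incubated 48 hr with compounds at 37 C.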
MCF10A rerep = inducers of DNA re-replication in MCF 10A breast cells. MCF 10A DNA re-replication, Hoechst nuclear intensity, 48 h. Potency, µM (doses to about 46.1 µM), without a hit: at the highest dose activity, positive = re-replication, usual class: activators. hit rate 2.9% among 350,000; further: % of control where 0% means no effect; nearly all actives have a fitted effect of over 50% in size
KB-3-1 tox = kills parental KB-3-1 adenocarcinoma cells; KB-3-1 viability, CellTiter-Glo ATP luminescence, 72 h; Potency, µM (titrated, usually from 46.1 µM), most hits filed as cytotoxic; hit rate 1.4% among 400,000; AID 1347075; further: on the % scale 0 is the no-effect control and ±100 the full control effect; nearly all actives have a fitted effect of over 60% in size
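Parental KB-3-1 adenocarcinoma cells in phenol-red-free DMEM with 10% FBS were pin-treated with compounds at several concentrations, incubated 72 h at 37 °C, and viability read by CellTiter-Glo luminescence; concentration-effect curves were fitted after normalization.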
KB-V1 cytotox = kills drug-selected multidrug resistant KB-V1 cells | KB-V1 MDR cells viability, CellTiter-Glo, 72 h | Potency, µM (titrated, usually from 46.1 µM), hits mostly cytotoxic | hit rate 3.4% among 400,000 | AID 1347076; further: on the % scale 0 is the no-effect control and ±100 the full control effect; nearly all actives have a fitted effect of over 60% in size
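KB-V1, DMEM (no phenol red) + 10% FBS; cpd pin-transferred, titration series; 72 h, 37 degrees C; CellTiter-Glo, luminescence. Data normalized, curve-fit.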
PINK1 expr mod = modulators of PINK1 expression; Potency, µM (doses to about 76.6 µM), inactives show top-dose activation (PINK1 increase), usual class: activators; PINK1 immunofluorescence, high-content cytometry, 24 h; hit rate 0.2% among 410,000; active means well fitted activation curve with a large enough effect; inconclusive means small, poorly fitted or top-dose-only effect; cell line not stated here; further: % of control where 0% means no effect; nearly all actives have a fitted effect of over 65% in size
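Measures PINK1 amount and localization on or inside mitochondria by immunofluorescence. Stable cells get compounds at 5 concentrations for 24 hours before fixation and staining; CCCP controls included.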
The depositor's hits bear a star; [ ] = remark or other dose. Unless noted, the call rests on the fitted dose curve; in most records, active means well fitted curve in the direction sought with a large enough effect; inconclusive means small, poorly fitted or top-dose-only effect, or another doubt; inactive means no such curve, though single readings can be large; an effect the other way counts as inactive or inconclusive. Potency means the concentration at half of the fitted maximal effect.

Results for N#CN=CN1CC=C(c2ccc(Cl)cc2)CC1 ?
KB-3-1 tox: 9.2µM*; KB-V1 cytotox: 2.3µM*; PINK1 expr mod: -2%

What do the screens show for `COc1ccc(-c2c(C(F)(F)F)oc3cc(OCC(=O)Nc4ccccc4C(F)(F)F)ccc3c2=O)cc1OC`?
SW480 rereplic: 3%; MCF10A rerep: 8.2µM*; KB-3-1 tox: inactive; KB-V1 cytotox: inconclusive; PINK1 expr mod: -1%

What do the screens show for `CCOC(=O)c1c(C)[nH]c(C)c1S(=O)(=O)N1CCC(C(=O)NCc2ccccc2)CC1`?
KB-3-1 tox: inactive; KB-V1 cytotox: inconclusive; PINK1 expr mod: 0%

How did CCC(Cn1nnc2ccccc2c1=O)NC(=O)Nc1cc(OC)cc(OC)c1 (centres undefined) do in these assays?
KB-3-1 tox: inactive; KB-V1 cytotox: inactive; PINK1 expr mod: 1%

Results for CC(Nc1nc(-c2cccnc2)nc2ccccc12)c1ccc(F)cc1 (centres undefined) ?
SW480 rereplic: 4%; MCF10A rerep: inconclusive; KB-3-1 tox: inconclusive; KB-V1 cytotox: 18µM*; PINK1 expr mod: 17%

How did COc1ccccc1C(=O)NCC(=O)N1CC=C(c2ccccc2)CC1 do in these assays?
SW480 rereplic: -6%; MCF10A rerep: -2%; KB-3-1 tox: inconclusive; KB-V1 cytotox: 16µM*; PINK1 expr mod: 1%

How did COc1cc(OC)c(N(C)C(=O)c2cc3c(s2)-c2ccccc2OC3)cc1Cl do in these assays?
KB-3-1 tox: inactive; KB-V1 cytotox: inactive; PINK1 expr mod: 0%

What do the screens show for `N=c1oc2c3c4c(cc2cc1C(=O)Nc1ccccc1)CCCN4CCC3`?
SW480 rereplic: 1.4µM*; MCF10A rerep: 4.1µM*; KB-3-1 tox: inactive; KB-V1 cytotox: inactive; PINK1 expr mod: 11µM*

Results for Cc1ccc(NC(=O)c2ccc(S(=O)(=O)N3CCCCCC3)cc2)nc1 ?
SW480 rereplic: 3%; MCF10A rerep: 5%; KB-3-1 tox: inactive; KB-V1 cytotox: inconclusive; PINK1 expr mod: -1%

What do the screens show for `Oc1ccccc1C1=Nc2ccccc2N=C(c2cccs2)C1`?
SW480 rereplic: 23%; MCF10A rerep: inconclusive; KB-3-1 tox: inactive; KB-V1 cytotox: 23µM*; PINK1 expr mod: 4%[38.3 µM]

How did CCCCc1c(-c2ccccc2OC)ncn1CCc1ccccc1OC do in these assays?
KB-3-1 tox: inconclusive; KB-V1 cytotox: 8.2µM*; PINK1 expr mod: inconclusive

Results for Nc1c(Cl)ncnc1N/N=C/c1ccc2ccccc2n1 ?
SW480 rereplic: 0.26µM*; MCF10A rerep: 21µM*; KB-3-1 tox: 21µM*; KB-V1 cytotox: inactive; PINK1 expr mod: 2%

Results for Cc1cccc(CC(=O)N2CC(=O)Nc3ccc(C)cc3C2c2ccc(F)cc2)c1 (centres undefined) ?
KB-3-1 tox: inactive; KB-V1 cytotox: inactive; PINK1 expr mod: 0%

Results for CC(=O)Nc1cccc(-c2ccnc3c2CC(C)(C(=O)NCc2cccs2)O3)c1 (centres undefined) ?
KB-3-1 tox: 3.3µM*; KB-V1 cytotox: inactive; PINK1 expr mod: 8%

What do the screens show for `Cc1ccc(-n2c(-c3ccc(Br)cc3)c[n+]3c2CCc2ccc4cccnc4c2-3)cc1`?
SW480 rereplic: 15%; MCF10A rerep: inconclusive; KB-3-1 tox: 2.6µM*; KB-V1 cytotox: inconclusive; PINK1 expr mod: inconclusive

How did COc1cccc(NC(C(=O)Nc2cccc(C(C)=O)c2)c2ccccc2)c1 (centres undefined) do in these assays?
SW480 rereplic: 2%; MCF10A rerep: 2%; KB-3-1 tox: inactive; KB-V1 cytotox: inconclusive; PINK1 expr mod: 10%

How did COc1ccc(-c2csc3nc[nH]c(=O)c23)cc1OC do in these assays?
SW480 rereplic: 7%; MCF10A rerep: 5%; KB-3-1 tox: inactive; KB-V1 cytotox: inactive; PINK1 expr mod: -1%

What do the screens show for `CCCC1=Nc2cc(C(=O)NC(C)c3ccccc3)ccc2Sc2ccc(C)cc21` (centres undefined)?
KB-3-1 tox: inactive; KB-V1 cytotox: inactive; PINK1 expr mod: 6%

How did NC(=O)c1nsc(C(=O)N(c2ccccc2)C(C(=O)NC2CCCC2)c2ccc3ncccc3c2)c1N (centres undefined) do in these assays?
SW480 rereplic: 18%; MCF10A rerep: 21µM*; KB-3-1 tox: inactive; KB-V1 cytotox: inactive; PINK1 expr mod: 2%

Results for O=C(NCc1ccc(Cl)cc1)C1CCN(C(=O)c2ccc(Cl)cc2)CC1 ?
SW480 rereplic: inconclusive; MCF10A rerep: 16%; KB-3-1 tox: inactive; KB-V1 cytotox: inconclusive; PINK1 expr mod: 0%
